HT1080-NT tox = kills 2HG-producing HT-1080-NT fibrosarcoma cells; HT-1080-NT fibrosarcoma viability, CellTiter-Glo ATP luminescence, 48 h; Potency, µM (titrated, usually from 46.1 µM), without a hit: at the highest dose activity, negative = less viability, most hits filed as cytotoxic; 1.6% of 360,000 active;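 also: NT is the 2HG producing partner of a matched IDH1 knockdown line; potency is read from the fitted curve at half-maximal effect; 0% = DMSO-treated cells and -100% = media-only wells without cells; nearly all actives have a fitted effect of over 55% in size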
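Toxicity toward the 2HG-producing NT line was scored as %Activity, normalised to DMSO and no-cell wells, from CellTiter-Glo luminescence after 48 hours' treatment.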
IL-1B inflam inh = inhibitors of inflammasome signaling (IL-1 beta secretion) | activity change, % at 57.5 µM | THP-1 LPS/ATP IL-1B secretion, AlphaLISA, 16 h; stronger effect = lower value | 4.7% of 360,000 active; in the data active = activity change below about -50%; inconclusive = mostly about -30% to -49%
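Secreted IL-1B measured by AlphaLISA bead assay after 16 h compound exposure of THP-1 cells; compounds (final up to 57.5 uM) added 1 h before LPS (250 ng/mL) and ATP (1.25 mM) stimulation; lower signal means less secretion.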
TDP1 cell CPT = DT40-hTDP1 cell growth loss with CPT. 12% of 420,000 active. Potency, µM (series often up to 46.2 µM), inactives show at the top dose activity change, negative = growth inhibition, actives largely listed as inhibitors. chicken DT40 Tdp1-/-;hTDP1 cells + 20 nM CPT, ATP luminescence, 48 h; also: potency is read from the fitted curve at half-maximal effect; nearly all actives have a fitted effect of over 55% in size
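Cell growth measured by CellTiter-Glo luminescence after a minimum 48 h, 37 C compound exposure with 20 nM CPT in Tdp1-knockout DT40 cells stably expressing hTDP1, seeded 400/well; qHTS titration format.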
TDP1 cell noCPT = qHTS for Inhibitors of human tyrosyl-DNA phosphodiesterase 1 (TDP1): qHTS in cells in absence of CPT; DT40 Tdp1-/- hTDP1 cells, no CPT, ATP luminescence, 48 h; AID 686978, 2013; Potency, µM (top dose mostly 46.2 µM), for inactives: at the top dose activity change, negative = growth inhibition, most hits filed as inhibitors; 15% of 420,000 active; also: potency is read from the fitted curve at half-maximal effect; nearly all actives have a fitted effect of over 55% in size
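Luminescent ATP content (CellTiter-Glo) served as the growth readout. Knockout chicken DT40 cells expressing human TDP1 were exposed to compounds without camptothecin for a minimum 48 hr at 37 °C.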
HT1080 IDH1KD tx = HT-1080 IDH1 knockdown cell toxicity (counter line). 2% of 360,000 active. AID 686971. HT-1080 IDH1 knockdown viability, ATP luminescence, 48 h. Potency, µM (top dose mostly 46.1 µM), without a hit: top-dose activity, negative = toxicity, most hits filed as cytotoxic;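 also: potency is read from the fitted curve at half-maximal effect; 0% = DMSO wells and -100% = cell-free medium wells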
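HT-1080-IDH1KD cells (IDH1 knocked down), 750/well in RPMI with 5% FBS, treated with compound 48 h at 37 degrees C. Viability by CellTiter-Glo luminescence, normalised to DMSO and no-cell wells; concentration-response curves classed.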
uPA surface inh = cell surface uPA generation inhibition; Potency, µM (highest dose often 38.3 µM), for inactives: at the top dose activity change, negative = inhibition, usual class: inhibitors; cell surface uPA generation assay, qHTS; AID 540303; 0.31% of 330,000 active; active = well fitted inhibition curve with a large enough effect; inconclusive = small, poorly fitted or top-dose-only effect; inactive = no such curve, though single readings can be large or run the other way; tested in mouse RAW 264.7 cells; also: potency is read from the fitted curve at half-maximal effect; nearly all actives have a fitted effect of over 55% in size
The depositor's hits bear a star; [ ] = remark or other dose. Hits are enriched below; roughly 19% of the tested compounds scored in any of these assays. Unless noted, calls follow the shape of the dose curve; as a rule, active = well fitted curve in the direction sought with a large enough effect; inconclusive = small, poorly fitted or top-dose-only effect, or another doubt; inactive = no such curve, though single readings can be large; an effect the other way counts as inactive or inconclusive. Unless noted, % is scaled to controls: 0 for no effect and ±100 for the full control effect.

For COC(=O)c1c(C)[nH]c(C(=O)COc2ccc3ccc(=O)oc3c2)c1C the results were HT1080-NT tox 3%[9.24 µM], IL-1B inflam inh 0, TDP1 cell CPT inconclusive, TDP1 cell noCPT 9.2µM*, HT1080 IDH1KD tx 9% and uPA surface inh 8%.
`CCOC(=O)C1=C(C)N=c2s/c(=C\c3ccc(O)c([N+](=O)[O-])c3)c(=O)n2C1c1ccccc1OC` (stereo not drawn) gave HT1080-NT tox inconclusive, IL-1B inflam inh 61, TDP1 cell CPT -17%, TDP1 cell noCPT 18µM*, HT1080 IDH1KD tx -4% and uPA surface inh 3%.
Cc1ccc(-n2nc(C)c(NC(=O)CCl)c2C)cc1C was read as HT1080-NT tox inconclusive, IL-1B inflam inh -104*, TDP1 cell CPT 8.2µM*, TDP1 cell noCPT 8.2µM*, HT1080 IDH1KD tx inconclusive and uPA surface inh -9%.
`C=CCN1[C@@H](C(C)C)COCCS1(=O)=O` gave TDP1 cell CPT -15% and TDP1 cell noCPT 18%.
For C=CCC(O)(CC=C)CNC(=O)c1ccc(OC)c(OC2CCN(C(C)=O)CC2)c1 the results were HT1080-NT tox 2%, IL-1B inflam inh 0, TDP1 cell CPT 1%, TDP1 cell noCPT 19%, HT1080 IDH1KD tx -1% and uPA surface inh -9%.
COc1cc(-c2nnc(SCC(=O)N3CCOCC3)o2)cc(OC)c1OC was read as HT1080-NT tox 6%, IL-1B inflam inh 6, TDP1 cell CPT 5%, TDP1 cell noCPT -11%, HT1080 IDH1KD tx 11% and uPA surface inh -14%.
Screening COc1ccc(C(=O)N(NC(=O)Oc2ccccc2)C(C)(C)C)cc1 returned HT1080-NT tox 3%, IL-1B inflam inh 2, TDP1 cell CPT 9%, TDP1 cell noCPT 9%, HT1080 IDH1KD tx 10% and uPA surface inh 1%.
COc1cc(NC(=O)c2cccs2)c(OC)cc1NC(=O)Cc1ccccc1 was read as HT1080-NT tox -19%, IL-1B inflam inh -54*, TDP1 cell CPT inconclusive, TDP1 cell noCPT 23µM*, HT1080 IDH1KD tx -17% and uPA surface inh 3%.
`CCOC(=O)C(=CNc1ccc(N2CCCCC2)c(S(=O)(=O)Nc2ccccc2OC)c1)C(=O)OCC` gave HT1080-NT tox 3%, IL-1B inflam inh -13, TDP1 cell CPT 3.7µM*, TDP1 cell noCPT 5.8µM*, HT1080 IDH1KD tx 0% and uPA surface inh 2%.
COc1ccc2cc(C(N)=O)c(=Nc3ccc(C)cc3)oc2c1 was read as HT1080-NT tox 14%, IL-1B inflam inh -2, TDP1 cell CPT -17%, TDP1 cell noCPT 8.2µM* and HT1080 IDH1KD tx 25%.
Screening Cc1ccc(-n2cnc3c(=O)[nH]cnc32)cc1[N+](=O)[O-] returned HT1080-NT tox -1%, IL-1B inflam inh -6, TDP1 cell CPT -1%, TDP1 cell noCPT -7%, HT1080 IDH1KD tx 8% and uPA surface inh 4%.
Screening CCN1C(=O)[C@H]2[C@@H](c3ccc(-c4cccc(Cl)c4)cc3)N[C@@](CC(C)C)(C(=O)OC)[C@H]2C1=O returned HT1080-NT tox 8%, IL-1B inflam inh -27, TDP1 cell CPT 18µM*, TDP1 cell noCPT 12µM*, HT1080 IDH1KD tx 10% and uPA surface inh 4%.
`COc1ccc(C(CNC(=O)c2oc3ccc(Br)cc3c2C)N2CCCCC2)cc1` (stereo not drawn) gave HT1080-NT tox 5%, IL-1B inflam inh -82*, TDP1 cell CPT 13µM*, TDP1 cell noCPT 9.2µM*, HT1080 IDH1KD tx 7% and uPA surface inh -2%.
For CCN1C(=O)[C@H]2[C@@H](c3ccc(-c4ccc(F)cc4)cc3)N3CCCC[C@@]3(C(=O)OC)[C@H]2C1=O the results were HT1080-NT tox -15%, IL-1B inflam inh -18, TDP1 cell CPT inconclusive, TDP1 cell noCPT inconclusive, HT1080 IDH1KD tx -13% and uPA surface inh -14%.
For O=C(CCCc1ccccc1)NCCS(=O)(=O)N1CCN(c2ccccc2)CC1 the results were HT1080-NT tox 4%, IL-1B inflam inh -21, TDP1 cell CPT inconclusive, TDP1 cell noCPT inconclusive and HT1080 IDH1KD tx -7%.
`O=C(COCc1cc(-c2cccs2)on1)NCc1cccc(Cl)c1` gave TDP1 cell CPT -25% and TDP1 cell noCPT -24%.
For CCOC(=O)CNC(=O)Cn1cnc2c(nnn2-c2ccc(OC)cc2)c1=O the results were HT1080-NT tox -1%, IL-1B inflam inh -6, TDP1 cell CPT 3%, TDP1 cell noCPT -1%, HT1080 IDH1KD tx 6% and uPA surface inh -3%.
Cn1c(-c2csc(-c3ccccc3)n2)n[nH]c1=S was read as HT1080-NT tox 19%, IL-1B inflam inh -22, TDP1 cell CPT inconclusive, TDP1 cell noCPT inconclusive, HT1080 IDH1KD tx 1% and uPA surface inh -4%.
Screening CC(=O)NC1=NN(C(C)=O)C(C)(c2ccco2)S1 (stereo not drawn) returned HT1080-NT tox inconclusive, IL-1B inflam inh 31, TDP1 cell CPT -7%, TDP1 cell noCPT -17%, HT1080 IDH1KD tx 23µM* and uPA surface inh -11%.
c1ccc(CC2CCN(C3=Nc4cccc5cccc3c45)CC2)cc1 was read as HT1080-NT tox inconclusive, IL-1B inflam inh -30, TDP1 cell CPT inconclusive, TDP1 cell noCPT 9.2µM*, HT1080 IDH1KD tx 21µM* and uPA surface inh 15%.
`COc1cccc2sc3cc(C#Cc4ccccn4)ccc3c(=O)c12` gave HT1080-NT tox -13%, IL-1B inflam inh inconclusive, TDP1 cell CPT 18µM*, TDP1 cell noCPT 16µM*, HT1080 IDH1KD tx -24% and uPA surface inh 6%.
CN(CC(=O)Nc1ccc(Cl)cc1)CC(=O)Nc1sc2c(c1C(N)=O)CCC2 was read as HT1080-NT tox -6%, IL-1B inflam inh inconclusive, TDP1 cell CPT 21µM*, TDP1 cell noCPT 15µM* and HT1080 IDH1KD tx -19%.
Screening O=c1cc(SCc2ccccc2)nc[nH]1 returned HT1080-NT tox 1%, IL-1B inflam inh -80*, TDP1 cell CPT -11%, TDP1 cell noCPT -14%, HT1080 IDH1KD tx -5% and uPA surface inh 5%.
For CCN(CC)CCNC(=O)c1ccc(NC(=O)c2cn(-c3ccc(F)cc3)nc2-c2cccc(OC)c2)cc1 the results were HT1080-NT tox 23µM*, IL-1B inflam inh -90*, TDP1 cell CPT inconclusive, TDP1 cell noCPT inconclusive, HT1080 IDH1KD tx 21µM* and uPA surface inh 0%.
Screening CON(c1nc(Cl)nc(N(C)C)n1)S(=O)(=O)c1ccc(C)cc1 returned HT1080-NT tox -16%, IL-1B inflam inh -63*, TDP1 cell CPT -6%, TDP1 cell noCPT 16µM*, HT1080 IDH1KD tx inconclusive and uPA surface inh -7%.

Screens as filed in PubChem.
